Source: the OligoGym collection
Also: reference of the scale not given here.

What follows are sequences tested against SNTG1 (assay: pooled miR-30 sensor sort-seq; sequence = guide strand). Settings: shRNA.
In the case of TTAGAGTCACTTCTTCTCCAGC, the sensor-assay potency score (higher = more potent) is reported as -1. For TTGCTCGTGGTAGCAGAGCTGG, the sensor-assay potency score (higher = more potent) was -1.52. TTGTCTTCTGATGGTCACCGTT gave a sensor-assay potency score (higher = more potent) of -1.02. TTTAATATTGTGCTTTGTGAGA showed a sensor-assay potency score (higher = more potent) of -0.565. TAGCACACATGCATAGGTCTTG gave a sensor-assay potency score (higher = more potent) of 0.196. TTGGAGCACATGCACAATCTTC showed a sensor-assay potency score (higher = more potent) of -1.22. TAGGTCTTGCACTGTATCCGTT showed a sensor-assay potency score (higher = more potent) of -0.173. Sequence TTTGTTGCAGCATCAAAGCAGA has a sensor-assay potency score (higher = more potent) of -0.518. Sequence TGACTTTCTAGCACACATGCAT has a sensor-assay potency score (higher = more potent) of -0.281. In the case of TAATGTGTCTGTATTGTTGGGA, the sensor-assay potency score (higher = more potent) is reported as 0.882. Sequence TGAAGCACTGTTTCCGTCGGTC has a sensor-assay potency score (higher = more potent) of -0.425. With TTATCTGTAGAATTGCATCTCC the sensor-assay potency score (higher = more potent) was 0.36.

Each sequence was assayed against SNX19 in the same assay as above. Settings: shRNA.
For TGAACTTTCGTAGATCTGGTTT, the sensor-assay potency score (higher = more potent) was -0.266. Sequence TTAATATACAGCACTTCCCTGT has a sensor-assay potency score (higher = more potent) of 0.105. For TACTTCACAGTATAGAGTGTGT, the sensor-assay potency score (higher = more potent) was -0.265. Sequence TAGATCTGGTTTCTCCTCCAGA has a sensor-assay potency score (higher = more potent) of -0.172. Work on TAACTCTACTTCCCTGACCTGG yielded a sensor-assay potency score (higher = more potent) of -0.776. In the case of TTCTACTCTGTCACTGTCCATG, the sensor-assay potency score (higher = more potent) is reported as -0.887. TTTCTTCACACATCCCACCCAA showed a sensor-assay potency score (higher = more potent) of -0.125. TGAGGTGACAGCTCGATCCAGC gave a sensor-assay potency score (higher = more potent) of 0.362. In the case of TTATTGAGGTGACAGCTCGATC, the sensor-assay potency score (higher = more potent) is reported as -1.16. TTTCCAGTAACTTTGTCTGTTT gave a sensor-assay potency score (higher = more potent) of -0.546. Work on TACTCTGTCACTGTCCATGTTT yielded a sensor-assay potency score (higher = more potent) of -0.134. Sequence TAAAGGACTGATTATAACCGTA has a sensor-assay potency score (higher = more potent) of -0.44.
